# About 83,000 compounds went through this panel and 20% of them were active in at least one assay; those are over-represented in the sample as a whole.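 Activity criterion: percent growth below 10, measured after cells in 96-well plates were exposed to a single compound concentration for 48 hours.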 Values without a mark were called inactive. Activity calls are given as the source filed them.
# What was measured:
# Assay in all cases: NCI-60 one-dose screen, 48 h (100 = growth as untreated, 0 = no growth, -100 = all killed)
# Details in all cases: 10 µM unless noted
# DU-145 prostate = test system: DU-145 prostate
# K-562 leukemia = test system: K-562 leukemia
# MALME-3M melanoma = test system: MALME-3M melanoma
# MDA-MB-231 breast = test system: MDA-MB-231 breast
# RXF 393 renal = test system: RXF 393 renal
# SF-268 CNS = test system: SF-268 CNS
# SF-295 CNS = test system: SF-295 CNS
# SF-539 CNS = test system: SF-539 CNS
# UACC-257 melanoma = test system: UACC-257 melanoma
# M14 melanoma = test system: M14 melanoma
SMILES,growth (DU-145 prostate) [%],growth (K-562 leukemia),growth (MALME-3M melanoma),growth (MDA-MB-231 breast),growth (RXF 393 renal),growth (SF-268 CNS) [%],growth (SF-295 CNS) [%],growth (SF-539 CNS),growth (UACC-257 melanoma),growth (M14 melanoma)
CC[C@]12C=CCN3CC[C@@]4(c5ccc(OC)cc5N(C)[C@H]4[C@@](O)(C(=O)OC)[C@@H]1OC(=O)CCC[P+](c1ccccc1)(c1ccccc1)c1ccccc1)[C@@H]32,18,10.4%,-12.4% (active),1.29% (active),28.9%,19.2,23.3,16.2%,-27.3% (active),17.7%
Cc1ccc(/C=C/C(=O)Nc2ncc(Cc3ccc(F)cc3)s2)o1,55.6,20.3%,45.9%,77.7%,66.9%,53.3,35,48.2%,76.3%,33.5%
COc1ccc(C(=O)c2cc3c(N)c(C(=O)Nc4ccccc4)sc3nc2C)cc1,17.7,8.08% (active),62.7%,23.3%,-2.82% (active),51.4,26.9,-5.08% (active),70.7%,13.1%
C=C1C(=O)O[C@H]2[C@H]1CC/C(COC(=O)c1ccc(C(=O)O)s1)=C\CC[C@@]1(C)O[C@@H]21,18.6,3.11% (active),3.09% (active),-3.52% (active),-56% (active),24.2,81,-25.7% (active),52.7%,23.1%
COc1ccc(/C(C)=C(/c2ccc(OCCCN(C)C)cc2)c2ccc(OC(=O)c3ccccc3)cc2)cc1,102,38.9%,83.6%,71.1%,66.7%,77.8,89.8,89.1%,89.7%,66.4%
CN1CCN(c2ccc(NC(=O)c3cncnc3Nc3ccc(OCc4cccc(F)c4)c(Cl)c3)cc2)CC1,80.3,1.91% (active),78.4%,-13.3% (active),55.5%,78.7,99.8,43.3%,90.5%,-15.5% (active)
FC(F)(F)Oc1cccc(-c2cnc3ccc(-c4ccncc4)nn23)c1,22.2,31.6%,39.2%,32.9%,-29.6% (active),18.9,17.4,-2.61% (active),48.6%,26.8%
CCCCCCCCCCCCCCCCCC1=NC(C)(C)CN1CC(C)O (stereo not given),34.5,-25.7% (active),97.4%,-9.03% (active),66.4%,14.6,95.9,19.9%,103%,36.6%
C=C(C)[C@@H]1CC[C@]2(C)[C@H](CC=C3[C@@H]4CC(C)(C)CC[C@]4(CO)CC[C@]32C)[C@@]1(C)CCCN,44,-47.7% (active),-45.7% (active),27%,31.6%,67.6,90.6,-61.5% (active),-85.2% (active),-65.5% (active)
CCN1CCN(CC(=O)Nc2ccc(-c3cn4c(n3)sc3cc(Oc5ccnc(C(=O)NC)c5)ccc34)cc2)CC1,105,-11.1% (active),87.7%,85.1%,69.2%,87.2,65.4,65.4%,96.2%,73.8%
O=C(Cc1ccc(NC(=O)c2cccc(Cl)c2)cc1)NCc1ccccc1,86.1,13.9%,61.3%,60.8%,65%,61.7,41.3,36.7%,69.1%,18.7%
Cc1ccc(C)c(/C=C2\CN(C(=O)OC(C)(C)C)C/C(=C\c3cc(C)ccc3C)C2=O)c1,37.7,7.09% (active),67.7%,92.1%,91.1%,53.6,55.9,94.9%,59.4%,20.1%
CCCCCCCCCCCCCOC(=O)c1c(C)[nH]c(/C=C2\N=C(c3ccc[nH]3)C=C2OC)c1C,29.3,5.53% (active),41.8%,19.6%,27.7%,34.2,49.9,10.8%,38.7%,1.88% (active)
CC1=C(C(=O)Nc2nc(-c3ccc(Cl)cc3)cs2)[C@H](c2ccc(O)cc2)NC(=O)N1,98,96.8%,99.6%,90.2%,104%,87.1,95.7,99.3%,105%,98.1%
Cc1ccc(C(=O)c2ccc(CC(=O)NN3C(=O)c4ccccc4C3=O)n2C)cc1,108,90.9%,101%,93.9%,102%,95.8,98.6,97.3%,100%,104%
O=C1Nc2ccccc2/C1=C/c1cccn1C(=O)c1ccc(Cl)s1,66.8,36.8%,104%,50.9%,81.1%,39.4,88.8,62.4%,79.5%,82.2%

# Reference: PubChem BioAssay (NCI)
